Several values for one entry are separate records, joined by “and”; a condition that tells them apart may be missing. Identical values can stand only once. Inconclusive results are not listed. Some compounds were tested as several samples or in several runs, with calls that do not always agree. Activity calls are given as the source filed them. The calls were made as follows: active = hit-call score of the fitted dose curve at least 0.9, where 1 is the maximum; inconclusive = response in the unintended direction; inactive = score below 0.9.

Tested on in the first experiment: not listed separately
Description: TOX21_p53_BLA_p3_viability: Viability Assessment in the Tox21 HCT-116 p53 Agonism Beta-lactamase Assay, Phase 3 (AID 2283593).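 Also: cells exposed to compound for 16 h before reading.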 The gist of the method: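 Cellular ATP was quantified by CellTiter-Glo luminescence, read after 30 min at room temperature. Beforehand, HCT116 cells (4000/well) received compound 5 h post-seeding, 217-fold diluted from DMSO, then incubated 16 h at 37C.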
By AC50 is commonly meant the concentration at which the activity in the assay is half-maximal. As for `O=c1n(CC2CO2)c(=O)n(CC2CO2)c(=O)n1CC1CO1` (stereo not drawn), the AC50 was 74.3 µM (active) and the outcome was inactive.

As to `O=C1CCC(N2C(=O)c3ccccc3C2=O)C(=O)N1` (stereo not drawn), the call was inactive.

For the molecule `Cc1ccc(S(=O)(=O)O)cc1C`, the molecule was classed as inactive.

On to `C1N2CN3CN1CN(C2)C3`, for which the molecule was classed as inactive.

On to `COC(=O)c1c(Cl)c(Cl)c(C(=O)OC)c(Cl)c1Cl`, for which the molecule was called inactive.

On to `CN(C)c1ccc(N=NS(=O)(=O)O)cc1`, for which the outcome was inactive.

As for `CC(C)CC(C)(O)C#CC(C)(O)CC(C)C` (stereo not drawn), the call was inactive.

Consider `O=C1OC(=O)C2C3C=CC(C3)C12` (stereo not drawn), for which the result was inactive.

On to `COC(=O)c1ccccc1O`, for which the outcome was inactive.

As for `O=C(CCCCCCCCc1cccnc1)N1CCC(C=C(c2ccccc2)c2ccccc2)CC1`, the concentration at half-maximal activity (AC50) is 28.2 µM (active).

`C[C@](N)(Cc1ccc(O)c(O)c1)C(=O)O`: the call was inactive.

With `Cn1cnc([N+](=O)[O-])c1Sc1ncnc2nc[nH]c12`, the AC50 is 4.91 µM (active) and the molecule was classed as inactive.

As for `O=C1CCCCCN1`, the molecule was classed as inactive.

On to `Oc1ccc2c(c1)-c1ccccc1C2`, for which the result was inactive.

For the molecule `CC(C)=CCC/C(C)=C\CO`, the result was inactive.

Consider `CCC(C)(C)C(=O)O[C@H]1C[C@@H](C)C=C2C=C[C@H](C)[C@H](CC[C@@H]3C[C@@H](O)CC(=O)O3)[C@H]21`, for which the AC50 is 75.7 µM (active).

For the molecule `Nc1cccc(N)c1`, the outcome was inactive.

Regarding `Nc1nc2ncc(CNc3ccc(C(=O)N[C@@H](CCC(=O)O)C(=O)O)cc3)nc2c(=O)[nH]1`, the result was inactive.

`Cn1c(=O)c2c(ncn2C)n(C)c1=O`: the call was inactive.

For the molecule `O=C(OC[C@H]1O[C@@H](OC(=O)c2cc(O)c(O)c(OC(=O)c3cc(O)c(O)c(O)c3)c2)[C@H](OC(=O)c2cc(O)c(O)c(OC(=O)c3cc(O)c(O)c(O)c3)c2)[C@@H](OC(=O)c2cc(O)c(O)c(OC(=O)c3cc(O)c(O)c(O)c3)c2)[C@@H]1OC(=O)c1cc(O)c(O)c(OC(=O)c2cc(O)c(O)c(O)c2)c1)c1cc(O)c(O)c(OC(=O)c2cc(O)c(O)c(O)c2)c1`, the AC50 is 6.6 µM (active) and the result was inactive.

With `Cc1[nH]cnc1C[C@H]1CCc2c(C)c3ccccc3n2C1=O`, the call was inactive.

For the molecule `CCCCCCc1ccc(O)cc1O`, the half-maximal activity concentration (AC50) is 67.1 µM (active) and the molecule was called inactive.

On to `CC(=O)OC[C@H]1O[C@@](COC(C)=O)(O[C@H]2O[C@H](COC(C)=O)[C@@H](OC(C)=O)[C@H](OC(C)=O)[C@H]2OC(C)=O)[C@@H](OC(C)=O)[C@@H]1OC(C)=O`, for which the outcome was inactive.

On to `O=P(OC(CCl)CCl)(OC(CCl)CCl)OC(CCl)CCl`, for which the molecule was called inactive.

For `COc1ccc(-n2nc(C(F)F)cc2-c2ccc(S(C)=O)cc2)cc1` (stereo not drawn), the call was inactive.

Turning to `O=C(O)c1cc(N=Nc2ccc(S(=O)(=O)Nc3ccccn3)cc2)ccc1O`, the call was inactive.

Take `CC(C)c1cccc(C(C)C)c1N1C(=O)c2ccc(O)cc2C1=O`: the AC50 was 74.9 µM (active).

Regarding `CC(=O)OCCC(C)C`, the result was inactive.

Regarding `O=C(O)c1cccc(N(Cc2cccnc2)c2ccc(OC(F)F)c(OC(F)F)c2)c1`, the result was inactive.

The target in the next experiment is Cellular tumor antigen p53 (Homo sapiens) (UniProt P04637). Description: TOX21_p53_BLA_p3_ratio: Tox21 HCT-116 p53 Agonism Beta-lactamase Assay, Ratio, Phase 3 (AID 2283596). The gist of the method: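 Cells were seeded at 4000/well, rested 5 h at 37C, then dosed with DMSO compound solutions (217-fold dilution) for 16 h. CCF4-AM substrate was loaded for 2 h at room temperature, and the 460/530 nm emission ratio was fitted for gain of signal versus DMSO.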
Cellular tumor antigen p53 (Homo sapiens), sequence (P04637 whole entry, looked up): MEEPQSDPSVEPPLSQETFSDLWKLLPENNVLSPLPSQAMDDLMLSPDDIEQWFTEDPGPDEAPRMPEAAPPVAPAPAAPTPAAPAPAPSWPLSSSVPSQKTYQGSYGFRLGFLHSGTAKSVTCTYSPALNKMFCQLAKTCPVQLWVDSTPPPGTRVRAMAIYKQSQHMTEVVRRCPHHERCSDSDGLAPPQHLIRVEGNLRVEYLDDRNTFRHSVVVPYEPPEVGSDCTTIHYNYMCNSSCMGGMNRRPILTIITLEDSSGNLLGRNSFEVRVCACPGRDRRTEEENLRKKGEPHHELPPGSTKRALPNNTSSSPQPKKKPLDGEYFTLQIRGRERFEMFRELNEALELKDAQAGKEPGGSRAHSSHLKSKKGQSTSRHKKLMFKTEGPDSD
For the molecule `O=c1n(CC2CO2)c(=O)n(CC2CO2)c(=O)n1CC1CO1` (stereo not drawn), the AC50 is 26.8 µM (active) and 19.6 µM (active).

For the molecule `O=C1CCC(N2C(=O)c3ccccc3C2=O)C(=O)N1` (stereo not drawn), the outcome was inactive.

As to `Cc1ccc(S(=O)(=O)O)cc1C`, the outcome was inactive.

`C1N2CN3CN1CN(C2)C3`: the outcome was inactive.

Turning to `COC(=O)c1c(Cl)c(Cl)c(C(=O)OC)c(Cl)c1Cl`, the result was inactive.

For `CN(C)c1ccc(N=NS(=O)(=O)O)cc1`, the result was inactive.

Consider `CC(C)CC(C)(O)C#CC(C)(O)CC(C)C` (stereo not drawn), for which the result was inactive.

As for `O=C1OC(=O)C2C3C=CC(C3)C12` (stereo not drawn), the outcome was inactive.

Consider `COC(=O)c1ccccc1O`, for which the outcome was inactive.

For `O=C(CCCCCCCCc1cccnc1)N1CCC(C=C(c2ccccc2)c2ccccc2)CC1`, the AC50 is 43.2 µM (active).

On to `C[C@](N)(Cc1ccc(O)c(O)c1)C(=O)O`, for which the outcome was inactive.

Turning to `Cn1cnc([N+](=O)[O-])c1Sc1ncnc2nc[nH]c12`, the half-maximal activity concentration (AC50) is 30 µM (active) and 33.1 µM (active).

As to `O=C1CCCCCN1`, the result was inactive.

Take `Oc1ccc2c(c1)-c1ccccc1C2`: the result was inactive.

With `CC(C)=CCC/C(C)=C\CO`, the result was inactive.

As to `CCC(C)(C)C(=O)O[C@H]1C[C@@H](C)C=C2C=C[C@H](C)[C@H](CC[C@@H]3C[C@@H](O)CC(=O)O3)[C@H]21`, the result was inactive.

With `Nc1cccc(N)c1`, the outcome was inactive.

Regarding `Nc1nc2ncc(CNc3ccc(C(=O)N[C@@H](CCC(=O)O)C(=O)O)cc3)nc2c(=O)[nH]1`, the result was inactive.

`Cn1c(=O)c2c(ncn2C)n(C)c1=O`: the outcome was inactive.

Regarding `O=C(OC[C@H]1O[C@@H](OC(=O)c2cc(O)c(O)c(OC(=O)c3cc(O)c(O)c(O)c3)c2)[C@H](OC(=O)c2cc(O)c(O)c(OC(=O)c3cc(O)c(O)c(O)c3)c2)[C@@H](OC(=O)c2cc(O)c(O)c(OC(=O)c3cc(O)c(O)c(O)c3)c2)[C@@H]1OC(=O)c1cc(O)c(O)c(OC(=O)c2cc(O)c(O)c(O)c2)c1)c1cc(O)c(O)c(OC(=O)c2cc(O)c(O)c(O)c2)c1`, the AC50 is 11.2 µM (active) and 5.34 µM (active).

In the case of `Cc1[nH]cnc1C[C@H]1CCc2c(C)c3ccccc3n2C1=O`, the half-maximal activity concentration (AC50) is 63.9 µM (active).

In the case of `CCCCCCc1ccc(O)cc1O`, the concentration at half-maximal activity (AC50) is 63.9 µM (active) and the result was inactive.

Turning to `CC(=O)OC[C@H]1O[C@@](COC(C)=O)(O[C@H]2O[C@H](COC(C)=O)[C@@H](OC(C)=O)[C@H](OC(C)=O)[C@H]2OC(C)=O)[C@@H](OC(C)=O)[C@@H]1OC(C)=O`, the outcome was inactive.

Turning to `O=P(OC(CCl)CCl)(OC(CCl)CCl)OC(CCl)CCl`, the outcome was inactive.

On to `COc1ccc(-n2nc(C(F)F)cc2-c2ccc(S(C)=O)cc2)cc1` (stereo not drawn), for which the result was inactive.

Turning to `O=C(O)c1cc(N=Nc2ccc(S(=O)(=O)Nc3ccccn3)cc2)ccc1O`, the result was inactive.

`CC(C)c1cccc(C(C)C)c1N1C(=O)c2ccc(O)cc2C1=O`: the outcome was inactive.

In the case of `CC(=O)OCCC(C)C`, the result was inactive.

With `O=C(O)c1cccc(N(Cc2cccnc2)c2ccc(OC(F)F)c(OC(F)F)c2)c1`, the result was inactive.

For the origin of these results see PubChem BioAssay (EPA / NIEHS).
